# Reference: PubChem BioAssay (Tox21)
# Unmarked numbers belong to inactive results. Inconclusive results are not listed. A call without a number means that no potency is given here. Activity calls are given as the source filed them. Calls come from the whole dose curve.
# Key:
# [1] = target: Acetylcholinesterase (Homo sapiens) (UniProt P22303); assay: Acetylcholinesterase (AChE) small molecule antagonists: colormetric cell-based qHTS assay (AID 1347395); note: nearly all actives have a fitted effect of over 30% in size
# Chain of Acetylcholinesterase (Homo sapiens) (P22303 whole entry, looked up): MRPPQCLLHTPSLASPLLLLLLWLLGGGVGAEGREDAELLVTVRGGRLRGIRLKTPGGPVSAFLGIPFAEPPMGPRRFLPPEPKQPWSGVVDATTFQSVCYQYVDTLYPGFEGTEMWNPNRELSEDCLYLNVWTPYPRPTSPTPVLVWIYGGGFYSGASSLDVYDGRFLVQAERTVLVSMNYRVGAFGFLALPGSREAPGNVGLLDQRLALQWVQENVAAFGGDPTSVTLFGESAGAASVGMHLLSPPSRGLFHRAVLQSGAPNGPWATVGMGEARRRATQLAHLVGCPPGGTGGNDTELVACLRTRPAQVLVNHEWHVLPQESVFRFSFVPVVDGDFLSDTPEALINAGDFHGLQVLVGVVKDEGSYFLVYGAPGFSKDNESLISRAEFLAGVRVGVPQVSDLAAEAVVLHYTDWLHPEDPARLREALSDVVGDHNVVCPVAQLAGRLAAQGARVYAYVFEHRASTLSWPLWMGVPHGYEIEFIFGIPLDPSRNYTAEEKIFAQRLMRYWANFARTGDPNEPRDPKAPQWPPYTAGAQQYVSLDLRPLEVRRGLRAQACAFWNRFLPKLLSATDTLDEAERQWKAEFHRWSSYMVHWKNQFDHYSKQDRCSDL
# Summary of the method: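 SH-SY5Y cells attached overnight, exposed to compound 30 min at 37 C, then given DTNB/acetylthiocholine; after 90 min at 37 C, colorimetric thiocholine read gives cellular AChE activity.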
# [2] = target: Acetylcholinesterase (Homo sapiens) (UniProt P22303); assay: Acetylcholinesterase (AChE) small molecule antagonists: enzyme-based qHTS assay (AID 1347397); conditions: Potency: AChE enzyme activity inhibition; outcome: AChE enzyme activity inhibition; note: nearly all actives have a fitted effect of over 55% in size
# Summary of the method: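 rhAChE 50 mU/mL (dispensed) + cpd or DMSO, 30 min RT; add DTNB/acetylthiocholine cocktail, 10 min RT; colorimetric thiocholine readout. qHTS, 1536-well format.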
# [3] = target: Acetylcholinesterase (Homo sapiens) (UniProt P22303); assay: Acetylcholinesterase (AChE) small molecule antagonists: fluorescence cell-based qHTS assay (AID 1347398); conditions: Potency: AChE activity; outcome: AChE activity; note: nearly all actives have a fitted effect of over 50% in size
# Summary of the method: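 Read-out is Thiolite Green fluorescence at Ex/Em = 490/520 nm, formed by reaction with thiocholine released when cellular AChE in SH-SY5Y cells hydrolyzes acetylthiocholine. Compounds were preincubated 30 min at 37 C before substrate.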
# [4] = target: Acetylcholinesterase (Homo sapiens) (UniProt P22303); assay: Acetylcholinesterase (AChE) small molecule antagonists: enzyme-based qHTS assay with human liver microsomes (AID 1347399); conditions: Potency: qHTS inhibition; outcome: qHTS inhibition; note: nearly all actives have a fitted effect of over 60% in size
# Summary of the method: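 Recombinant human AChE (50 mU/mL in the enzyme mix) and human liver microsomes (0.25 mg/mL final) were preincubated with compound and NADPH (0.25 mg/mL final) for 30 min at 37 C. Acetylthiocholine/DTNB was then added; thiocholine was read colorimetrically after 10 min at room temperature.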
# Potency is the fitted concentration of half-maximal effect.
SMILES,Potency [1],Potency [2],Potency [3],Potency [4],"activity, negative = inhibition [1]","activity change, negative = inhibition [2]","activity change, negative = inhibition [3]","activity change, negative = inhibition [4]"
CCC(C)(Oc1ccc(C2(c3ccc(OC(C)(CC)C(=O)O)cc3)CCCCC2)cc1)C(=O)O (stereo not given),inactive,inactive,inactive,inactive,,,,
CC(C)(C)OC(=O)c1ccc(O)cc1,inactive,inactive,inactive,inactive,,,,
NCC(=O)O,,,,,0.505% [at 23.6 µM],0.147% [at 23.6 µM],6.61% [at 23.8 µM],0.434% [at 23.6 µM]
C[C@@]12CCC[C@H]1[C@@H]1CC[C@H]3C[C@@H](O)CC[C@]3(C)[C@H]1CC2,inactive,inactive,inactive,inactive,,,,
OC1CCCCC1c1ccccc1 (stereo not given),inactive,inactive,inactive,inactive,,,,
CC(C)Cn1cnc2c(N)nc3ccccc3c21,,,,,-1.3% [at 23.6 µM],-0.415% [at 23.6 µM],-8.86% [at 23.8 µM],1.68% [at 23.6 µM]
CCCCCCCCCCCCCC(=O)OC,inactive,inactive,inactive,inactive,,,,
O=C1Nc2ccc(Cl)cc2[C@@](C#CC2CC2)(C(F)(F)F)O1,inactive,inactive,inactive,inactive,,,,
COc1ccc(Cl)cc1C,inactive,inactive,inactive,inactive,,,,
C#C[C@]1(O)CC[C@H]2[C@@H]3CCc4cc(OC5CCCC5)ccc4[C@H]3CC[C@@]21C,inactive,inactive,inactive,inactive,,,,
C=CC(=O)NCOCC(C)C,inactive,inactive,inactive,inactive,,,,
CCOC(=O)CC#N,inactive,inactive,inactive,inactive,,,,
C=COCCOCCOCCOC=C,inactive,inactive,inactive,inactive,,,,
CC1(CO)CN(c2ccccc2)NC1=O (stereo not given),inactive,inactive,inactive,inactive,,,,
O=C(O)COCC(=O)O,inactive,inactive,inactive,inactive,,,,
O=C1c2ccccc2C(=O)c2c(Cl)cccc21,inactive,inactive,inactive,inactive,,,,
CC(O)C1CCCCC1 (stereo not given),inactive,inactive,inactive,inactive,,,,
Cc1ccc(Cl)c(OCC(O)CNC(C)(C)C)c1 (stereo not given),inactive,inactive,inactive,inactive,,,,
COCCOC(=O)C1=C(C)NC(C)=C(C(=O)OC/C=C/c2ccccc2)C1c1cccc([N+](=O)[O-])c1 (stereo not given),inactive,inactive,inactive,inactive,,,,
CCOC(=O)CC,inactive,inactive,inactive,inactive,,,,
COc1ccc(OC)c(OC)c1,inactive,inactive,inactive,inactive,,,,
CCCCCCCC/C=C\CCCCCCCCO,inactive,inactive,inactive,inactive,,,,

SMILES,Potency [1],Potency [2],Potency [3],Potency [4],"activity, negative = inhibition [1]","activity change, negative = inhibition [2]","activity change, negative = inhibition [3]","activity change, negative = inhibition [4]"
O=C[C@H](O)[C@@H](O)[C@H](O)[C@H](O)CO,inactive,inactive,inactive,inactive,,,,
O=Cc1ccc(F)cc1,inactive,inactive,inactive,inactive,,,,
O=C(CC(=O)C(F)(F)F)c1ccccc1,inactive,inactive,inactive,inactive,,,,
CCCCCCCCCCC=O,inactive,inactive,inactive,inactive,,,,
CO[Si](CCCS)(OC)OC,inactive,inactive,inactive,inactive,,,,
COC(=O)c1cccc(Cl)c1,inactive,inactive,inactive,inactive,,,,
CC(=O)c1ccc2c(c1)CCCC2,inactive,inactive,inactive,inactive,,,,
CC(C)C(C)C,inactive,inactive,inactive,inactive,,,,
CCC(CO)(CO)COCC(CC)(CO)CO,inactive,inactive,inactive,inactive,,,,
Brc1cc(-c2ccc(Br)c(Br)c2Br)cc(Br)c1Br,inactive,inactive,inactive,inactive,,,,
CCCC1CCOC(C)S1 (stereo not given),inactive,inactive,inactive,inactive,,,,
CC(C)(C)OC(=O)c1ccccc1C(=O)O,inactive,inactive,inactive,inactive,,,,
CCC(C(=O)OCCOCCN(CC)CC)c1ccccc1 (stereo not given),inactive,inactive,inactive,inactive,,,,
CC1(C)C(=O)N(Br)C(=O)N1Cl,inactive,inactive,inactive,inactive,,,,
Cc1c(C(=O)NN2CCCCC2)nn(-c2ccc(Cl)cc2Cl)c1-c1ccc(Cl)cc1,inactive,inactive,inactive,inactive,,,,
O=C(Cl)c1cccc([N+](=O)[O-])c1,inactive,inactive,inactive,inactive,,,,
COC(=O)C1=C(C)NC(COC(N)=O)=C(C(=O)OC(C)C)C1c1cccc(Cl)c1Cl (stereo not given),inactive,inactive,inactive,inactive,,,,
C=CC/C=C/C/C=C/C/C=C/C,inactive,inactive,inactive,inactive,,,,
Cc1ccc(O)cn1,inactive,inactive,inactive,inactive,,,,
FC(F)(F)c1ccc(Cl)cc1Cl,inactive,inactive,inactive,inactive,,,,
CCC(=O)C(=O)CC,inactive,inactive,inactive,inactive,,,,
C=CC(=C)CCCC(C)(C)OC(C)=O,inactive,inactive,inactive,inactive,,,,

SMILES,Potency [1],Potency [2],Potency [3],Potency [4],"activity, negative = inhibition [1]","activity change, negative = inhibition [2]","activity change, negative = inhibition [3]","activity change, negative = inhibition [4]"
CCCCCCCCCCCC(=O)OCC,inactive,inactive,inactive,inactive,,,,
CO[Si](C)(OC)OC,inactive,inactive,inactive,inactive,,,,
C=CC(=C)CC/C=C(\C)CCC=C(C)C,,,,,-2.99% [at 23.6 µM],0.554% [at 23.6 µM],-5.88% [at 23.8 µM],-0.162% [at 23.6 µM]
O=C1OC(=O)C2C3C=CC(C3)C12 (stereo not given),inactive,inactive,inactive,inactive,,,,
CCCCC(CC)CNC(=O)CC(C)OC(=O)CCC(=O)O (stereo not given),inactive,inactive,inactive,inactive,,,,
CCCOC(OCCC)OCCC,inactive,inactive,inactive,inactive,,,,
CC(C)[C@H]1CC[C@H](C)C[C@@H]1O,inactive,inactive,inactive,inactive,,,,
CCOC(=O)[C@H](CCc1ccccc1)N[C@H]1CS[C@H](c2cccs2)CN(CC(=O)O)C1=O,inactive,inactive,inactive,inactive,,,,
CCCCC(CC)CNCC(CC)CCCC (stereo not given),inactive,inactive,inactive,inactive,,,,
CCN(CC)CCOc1ccc2c(c1)C(=O)c1cc(OCCN(CC)CC)ccc1-2,776 nM (active),1550 nM (active),550 nM (active),5490 nM (active),,,,
CCCCOC(=O)/C=C\C(=O)OCCCC,inactive,inactive,inactive,inactive,,,,
O=C(O)C(=O)Cc1c[nH]c2ccccc12,inactive,inactive,inactive,inactive,,,,
Cc1cc(O)c2c(O)c3c(O)cccc3cc2c1,inactive,inactive,inactive,inactive,,,,
C#C[C@]1(OC(C)=O)CC[C@H]2[C@@H]3CCC4=C[C@@H](OC(C)=O)CC[C@@H]4[C@H]3CC[C@@]21C,inactive,inactive,inactive,inactive,,,,
O=C(C(Cl)Cl)N1CCOC12CCCCC2,inactive,inactive,inactive,inactive,,,,
CCC(=O)OCc1ccc(OC)cc1,inactive,inactive,inactive,inactive,,,,
OC(CN1CCC(Cc2ccc(F)cc2)CC1)c1ccc(Cl)cc1 (stereo not given),inactive,inactive,inactive,inactive,,,,
CC(=O)N[C@@H](CC(C)C)C(=O)O,inactive,inactive,inactive,inactive,,,,
CC(O)CN(CCCN(C)C)CCCN(C)C (stereo not given),inactive,inactive,inactive,inactive,,,,
CC(C)(C)C(=O)OCOC(=O)C1N2C(=O)CC2S(=O)(=O)C1(C)C (stereo not given),inactive,inactive,inactive,inactive,,,,
CCCCCCOC(=O)CC,inactive,inactive,inactive,inactive,,,,
Nc1ccccc1S(=O)(=O)c1ccccc1,inactive,inactive,inactive,inactive,,,,

SMILES,Potency [1],Potency [2],Potency [3],Potency [4],"activity, negative = inhibition [1]","activity change, negative = inhibition [2]","activity change, negative = inhibition [3]","activity change, negative = inhibition [4]"
N#Cc1ccc(C(c2ccc(C#N)cc2)n2cncn2)cc1,inactive,inactive,inactive,inactive,,,,
COc1ccc2c(c1)C(=O)N(CCc1ccc(S(=O)(=O)NC(=O)NC3CCCCC3)cc1)C(=O)C2(C)C,inactive,inactive,inactive,inactive,,,,
Cc1nc(C)nc(N2C[C@@H](C)N(c3ccnc([C@@H](C)O)n3)[C@@H](C)C2)n1,inactive,inactive,inactive,inactive,,,,
Cc1ccccc1N1C(=O)c2cc(S(N)(=O)=O)c(Cl)cc2NC1C (stereo not given),inactive,inactive,inactive,inactive,,,,
CCCC(C)C=O (stereo not given),inactive,inactive,inactive,inactive,,,,
Oc1ccc(Nc2ccccc2)cc1,inactive,inactive,inactive,inactive,,,,
CC1(C)CC(O)CC(C)(C)N1[O],inactive,inactive,inactive,inactive,,,,
COC(=O)/C=C(/C)N,inactive,inactive,inactive,inactive,,,,
O=C(C1CCCCC1)N1CC(=O)N2CCCc3ccccc3C2C1 (stereo not given),inactive,inactive,inactive,inactive,,,,
Cn1c(=O)c2c(ncn2CC(O)CO)n(C)c1=O (stereo not given),inactive,inactive,inactive,inactive,,,,
NC(=O)Nc1ccc(Cl)c(Cl)c1,inactive,inactive,inactive,inactive,,,,
CC(CO)CO,inactive,inactive,inactive,inactive,,,,
CN(CCCN1c2ccccc2CCc2ccccc21)CC(=O)c1ccc(Cl)cc1,inactive,inactive,inactive,inactive,,,,
CCCCCCCCCCCCCCC1CO1 (stereo not given),inactive,inactive,inactive,inactive,,,,
O=C(C(=O)c1ccco1)c1ccco1,inactive,inactive,inactive,inactive,,,,
OC[C@@H](O)[C@@H](O)CO,inactive,inactive,inactive,inactive,,,,
CCOC(=O)C(=O)OCC,inactive,inactive,inactive,inactive,,,,
CCCCCCCCCCCCCc1ccccc1,inactive,inactive,inactive,inactive,,,,
CC(=O)OCC(=O)[C@@]1(OC(C)=O)[C@@H](C)C[C@H]2[C@@H]3C[C@H](F)C4=CC(=O)C=C[C@]4(C)[C@@]3(F)[C@@H](O)C[C@@]21C,inactive,inactive,inactive,inactive,,,,
